Molecules are shown by their SMILES. About 290 (24%) of roughly 1,200 compounds were called active. Not shown: some 3% with an inconclusive outcome. These entries were drawn from the full list. Potency and affinity values are given separately. Values without a mark were called inactive.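 Rule for the calls: active = compounds lowering cell viability signal with fitted half-maximal concentration at most ten times their highest tested concentration; inconclusive = flat fit with 30 to 70% signal loss, or poor fit; inactive = the rest.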

The assay in a line: HEK293T cell viability reduction, dose response, cytotoxicity control for LMP1 NF-kB inhibitor project, CellTiter-Glo luminescence, cherry-picks (AID 504861). Particulars: CellTiter-Glo ATP luminescence, 48 h; series mostly up to 26 µM; activity change, negative = cytotoxicity: at the top concentration.
As to `Cc1cc(C(=O)CSc2nnc(-c3cccs3)o2)c(C)n1-c1ccccc1`, the “activity change, negative = cytotoxicity” value is 1.11%.
Consider `O=C(O)CN1C(=O)/C(=C\c2ccccc2OCc2ccc(Cl)cc2Cl)SC1=S`, for which the “activity change, negative = cytotoxicity” value is 5.71%.
For `O=c1c2cnn(-c3ccccc3)c2nc(-c2cccs2)n1-c1ccc(Br)cc1`, the “activity change, negative = cytotoxicity” value was 1.27%.
Consider `COc1ccc(N2CCN(CCNC(=O)CCCn3c(=O)[nH]c4cc(Cl)ccc4c3=O)CC2)cc1`, for which the “activity change, negative = cytotoxicity” value is 5.79%.
Take `COc1cc(C(=S)N2CCOCC2)cc(OC)c1OC(=O)c1ccc(F)cc1`: the “activity change, negative = cytotoxicity” value is 2.77%.
On to `COc1ccc(NC(=O)c2ccc(-c3ccccc3)cc2)cc1S(=O)(=O)N1CCOCC1`, for which the “activity change, negative = cytotoxicity” value was 0.12%.
The figure for `CC(C)CCNC(=O)C1CCN(S(=O)(=O)c2ccc3c(c2)CC(C)N3C(=O)C2CC2)CC1` (configuration not stated) is -4.11%; for `COc1ccc(OC)c(S(=O)(=O)NC(C)CCc2ccccc2)c1` (configuration not stated) it is -3.46%; for `COc1ccc(C(=O)CSc2nnc(Cc3ccccc3)o2)cc1` it is -0.444%.
The figure for `Cc1ccc(-c2nc3cccnc3o2)cc1NC(=O)COc1ccc(C(C)(C)C)cc1` is -1.19%; for `CCc1ccc(C(=O)COC(=O)c2cccc(N3C(=O)c4c(C)nc5ccccc5c4C3=O)c2)cc1` it is 17.6%; for `CCOC(=O)Cc1csc(N/N=C\c2ccc(N(C)C)cc2)n1` it is -1.39%.
The value for `O=C(OCc1ccccc1F)c1cc2ccccc2cc1O` was -1.01%.
Regarding `Cc1cc(OCC(=O)Nc2cnn(CCCC(=O)O)c2)ccc1Cl`, the “activity change, negative = cytotoxicity” value was 13.2%.
Consider `C=CCn1c(SCc2ccc3nonc3c2)nnc1-c1cccs1`, for which the “activity change, negative = cytotoxicity” value is 1.17%.
With `CCOC(=O)c1sc(NC(=O)CNCc2ccccn2)c(C(=O)OCC)c1C`, the “activity change, negative = cytotoxicity” value was -5.06%.
With `Cc1ccc(-n2ccc(=O)c(C(=O)Nc3ccc(S(=O)(=O)N4CCOCC4)cc3)n2)cc1`, the “activity change, negative = cytotoxicity” value is 0.296%.
The figure for `Cc1ccnc(NC(=O)c2sc3ccccc3c2Cl)c1` is 6.79%.
Consider `Oc1c(N=NC(=S)Nc2ccccc2F)c2ccccc2n1Cc1ccccc1`, for which the “activity change, negative = cytotoxicity” value was -0.998%.
In the case of `Cc1ccc(S(=O)(=O)NC(CC(C)C)C(=O)NCC(c2ccco2)N2CCCCC2)cc1` (configuration not stated), the “activity change, negative = cytotoxicity” value was -0.283%.
As to `CCCCCn1c(N2CCOCC2)nc2c1c(=O)n(CC(N)=O)c(=O)n2C`, the “activity change, negative = cytotoxicity” value is 8.7%.
`O=C(NCCOc1ccccc1)c1ccc2c(c1)OCO2`: the “activity change, negative = cytotoxicity” value is -2.16%.
Turning to `C(=Cc1nc2ccccc2o1)c1ccc2c(c1)OCO2`, the “activity change, negative = cytotoxicity” value was 2.36%.
Consider `Cc1cc(C)c(OCCn2ccnc2)c(C)c1`, for which the “activity change, negative = cytotoxicity” value was -0.473%.
The value for `COc1ccc2oc(C(=O)NCCc3ccccc3)c(C)c2c1` was -1.74%; that for `COc1ccc(-c2nnc(NC(=O)c3ccc(S(=O)(=O)N4CCCc5ccccc54)cc3)o2)cc1` was 4.47%; that for `O=C1N[C@@H](Cc2c[nH]c3ccccc23)COC(=O)[C@H](Cc2ccc(F)cc2)C/C=C\C[C@H]1CC(=O)N(CCO)Cc1ccccc1` was -1.61%.
`Cc1sc2ncnc(N3CCC(C(=O)Nc4ccccc4C(C)(C)C)CC3)c2c1C`: the “activity change, negative = cytotoxicity” value is -1.53%.
`Cc1sc2ncn(CC(=O)N3CCC(C(N)=O)CC3)c(=O)c2c1S(=O)(=O)N1CCOCC1`: the “activity change, negative = cytotoxicity” value is 10.7%.
The figure for `O=c1oc2ccccc2c(O)c1/C=N/c1ccccn1` is 10.1%; for `CC1(C)Cc2nc3sc4c(SCC(=O)O)ncnc4c3cc2CO1` it is 5.57%.
On to `COc1ccc(C(=O)N2CC(=O)Nc3ccccc32)cc1S(=O)(=O)N1CCCC1`, for which the “activity change, negative = cytotoxicity” value is 17.4%.
As to `CCOc1ccc(S(=O)(=O)N2CCC(C(=O)NCCc3ccc(S(N)(=O)=O)cc3)CC2)cc1`, the “activity change, negative = cytotoxicity” value was 9.59%.
In the case of `CCOc1ccc(NC(=S)N=Nc2c(O)[nH]c3ccccc23)cc1`, the “activity change, negative = cytotoxicity” value was -3.24%.
For `CSc1oc(-c2ccc(F)cc2)nc1S(=O)(=O)c1ccc(F)cc1`, the “activity change, negative = cytotoxicity” value was 5.8%.
In the case of `O=C(CN1C(=O)C2C3C=CC(C3)C2C1=O)NCCC1=CCCCC1` (configuration not stated), the “activity change, negative = cytotoxicity” value was 22%.
As to `O=C(Cc1ccc(Cl)cc1)NCC(=O)N1CCCCC1`, the “activity change, negative = cytotoxicity” value is 6.35%.
For the compound `CCCCN1C2CCCC1CC(NC(=O)C1CCCCC1)C2` (configuration not stated), the “activity change, negative = cytotoxicity” value was 7.49%.
Consider `Cc1ccc(C(=O)Nc2nnc(SCC(=O)N3CCCc4ccccc43)s2)cc1`, for which the “activity change, negative = cytotoxicity” value is 5.64%.
In the case of `CCc1sc(C(=O)Nc2nc(-c3ccccn3)cs2)cc1C`, the “activity change, negative = cytotoxicity” value was -6.77%.
On to `Cc1cccc(CNc2ncnc3ccc(-c4ccoc4)cc23)c1`, for which the “activity change, negative = cytotoxicity” value was 4.7%.
Take `COCCn1c(C)cc(C(=O)CSc2nnc3ccccn23)c1C`: the “activity change, negative = cytotoxicity” value was -3.29%.
Turning to `Cc1ccc(S(=O)(=O)N2c3ccccc3-c3c(ssc3=S)C2(C)C)cc1`, the “activity change, negative = cytotoxicity” value is -4.1%.
Take `Nc1ncnc2c1c(-c1ccc(Oc3ccccc3)cc1)cn2C1CCCC1`: the “activity change, negative = cytotoxicity” value is 3.2%.
Regarding `O=C(Nc1cc(C(F)(F)F)cc(C(F)(F)F)c1)Nc1cnn(-c2ccc([N+](=O)[O-])cc2)c1C(F)(F)F`, the “activity change, negative = cytotoxicity” value is -0.689%.
On to `CCOc1ccc(NC(=O)c2ccc(N3CC4CC(C3)c3cccc(=O)n3C4)c(NC(=O)c3cccnc3)c2)cc1` (configuration not stated), for which the “activity change, negative = cytotoxicity” value is 10.1%.
Regarding `Cc1cccc(S(=O)(=O)N2CCCc3ccccc32)c1`, the “activity change, negative = cytotoxicity” value is 0.425%.
The value for `COc1ccc(OC)c(NC(=O)COc2coc(CN3CCc4ccccc43)cc2=O)c1` was 5.75%; that for `Nc1ccc(CCNc2ncnc3c2ncn3[C@@H]2O[C@H](CO)[C@@H](O)[C@H]2O)cc1` was 6.31%; that for `COc1ccc(-c2cc(C(F)(F)F)n3nc(C(=O)N4CCOCC4)nc3n2)cc1` was 15.6%.
Consider `O=C(Nc1ccc2c(c1)C(=O)OC2)c1ccc(C(F)(F)F)cc1`, for which the “activity change, negative = cytotoxicity” value is 0.862%.
As to `O=C(Cn1nc(C(F)(F)F)c2c1CCC2)NC1CCCCC1`, the “activity change, negative = cytotoxicity” value was 4.08%.

The values above are taken from PubChem BioAssay AID504861 (Broad Institute, 2011).
